In PMC7862700, “An all-to-all approach to the identification of sequence-specific readers for epigenetic DNA modifications on cytosine”:

What was measured:
Assay in all cases: DAPPL (digital affinity profiling via proximity ligation, sequencing); 10 mM Tris-HCl pH 7.5, 50 mM NaCl, 1 mM DTT, 4% glycerol, room temperature, 30 min; GST-TFs on glutathione beads, 16-mer random dsDNA library, 0.1% formaldehyde crosslink after washing; high values mean tight binding
Conditions in all cases: protein: recombinant; tags: N-terminal GST; dsDNA, one strand shown
[1] = biological target: T1, FLI1 (Homo sapiens, UniProt Q01543 1-452)
T1 sequence: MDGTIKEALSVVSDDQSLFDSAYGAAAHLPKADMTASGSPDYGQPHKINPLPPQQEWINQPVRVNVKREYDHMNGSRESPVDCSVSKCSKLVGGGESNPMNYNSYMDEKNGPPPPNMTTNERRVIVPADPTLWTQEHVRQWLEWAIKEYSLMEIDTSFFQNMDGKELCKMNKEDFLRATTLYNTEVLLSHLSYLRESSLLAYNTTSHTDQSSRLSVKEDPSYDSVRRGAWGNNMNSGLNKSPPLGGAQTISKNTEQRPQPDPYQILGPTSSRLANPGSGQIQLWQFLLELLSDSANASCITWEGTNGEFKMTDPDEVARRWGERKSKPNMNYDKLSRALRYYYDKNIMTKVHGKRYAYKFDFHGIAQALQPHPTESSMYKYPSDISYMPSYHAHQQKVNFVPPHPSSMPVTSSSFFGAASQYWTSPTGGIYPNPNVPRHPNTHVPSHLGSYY
In short: (§1)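 The binding signal reported is, for every hexamer, its read frequency for a factor over its read frequency for the tag-only sample. Reads came from pools of yeast-expressed, GST-fused human transcription factors on glutathione beads, barcoded with DNA and mixed with that sample, which were incubated with 200 nmole of a random double-stranded 16-mer DNA library in Tris/NaCl/DTT/glycerol buffer at room temperature for 30 min. After washing, the pools were crosslinked with 0.1% formaldehyde, proximity-ligated with BsaI/T4 ligase for 1 h at 37 °C, PCR-amplified and sequenced on an Illumina NextSeq500.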

[2] = biological target: T2, ELK1 (Homo sapiens, UniProt P19419 1-428)
T2 sequence: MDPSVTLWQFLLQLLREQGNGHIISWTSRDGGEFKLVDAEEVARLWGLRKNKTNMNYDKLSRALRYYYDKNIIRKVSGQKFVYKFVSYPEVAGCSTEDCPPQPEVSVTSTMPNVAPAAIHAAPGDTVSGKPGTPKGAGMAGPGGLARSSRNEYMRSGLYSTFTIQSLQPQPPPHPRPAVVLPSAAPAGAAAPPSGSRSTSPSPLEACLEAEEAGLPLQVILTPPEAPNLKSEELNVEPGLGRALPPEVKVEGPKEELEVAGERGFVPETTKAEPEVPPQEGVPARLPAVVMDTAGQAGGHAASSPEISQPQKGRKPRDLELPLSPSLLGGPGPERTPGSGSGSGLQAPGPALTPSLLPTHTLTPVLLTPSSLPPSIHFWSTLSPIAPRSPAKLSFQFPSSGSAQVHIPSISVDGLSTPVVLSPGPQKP
In short: as §1

[3] = biological target: T3, GABPA (Homo sapiens, UniProt Q06546 1-454)
T3 sequence: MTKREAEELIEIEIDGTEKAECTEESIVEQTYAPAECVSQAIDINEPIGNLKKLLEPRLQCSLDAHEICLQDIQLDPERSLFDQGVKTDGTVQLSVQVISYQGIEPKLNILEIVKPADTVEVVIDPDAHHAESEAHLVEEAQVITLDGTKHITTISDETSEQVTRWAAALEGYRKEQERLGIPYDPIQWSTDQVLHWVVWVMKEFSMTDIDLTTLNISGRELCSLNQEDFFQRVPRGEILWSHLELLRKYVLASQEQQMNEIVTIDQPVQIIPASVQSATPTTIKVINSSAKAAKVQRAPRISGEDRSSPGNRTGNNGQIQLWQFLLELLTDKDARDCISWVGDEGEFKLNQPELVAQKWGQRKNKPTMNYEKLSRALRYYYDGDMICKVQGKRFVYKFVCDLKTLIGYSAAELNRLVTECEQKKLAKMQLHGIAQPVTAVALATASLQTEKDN
In short: as §1

[4] = biological target: T4, ERG (Homo sapiens, UniProt P11308 1-479)
T4 sequence: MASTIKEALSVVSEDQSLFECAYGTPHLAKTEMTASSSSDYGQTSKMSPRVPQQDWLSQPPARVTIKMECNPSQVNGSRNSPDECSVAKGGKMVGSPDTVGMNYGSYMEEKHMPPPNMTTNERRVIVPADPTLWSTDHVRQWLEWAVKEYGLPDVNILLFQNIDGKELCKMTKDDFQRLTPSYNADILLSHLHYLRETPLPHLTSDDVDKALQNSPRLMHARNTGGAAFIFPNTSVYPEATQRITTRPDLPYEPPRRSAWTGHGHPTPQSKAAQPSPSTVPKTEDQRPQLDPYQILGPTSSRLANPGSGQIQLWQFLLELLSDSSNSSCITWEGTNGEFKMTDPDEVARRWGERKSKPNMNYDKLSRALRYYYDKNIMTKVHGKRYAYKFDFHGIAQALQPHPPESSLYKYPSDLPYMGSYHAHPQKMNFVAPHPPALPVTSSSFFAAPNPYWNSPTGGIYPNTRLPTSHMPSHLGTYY
In short: as §1

[5] = biological target: ELF1 (Homo sapiens, UniProt P32519 1-619)
In short: as §1

[6] = biological target: T5, EHF (Homo sapiens, UniProt Q9NZC4 1-300)
T5 sequence: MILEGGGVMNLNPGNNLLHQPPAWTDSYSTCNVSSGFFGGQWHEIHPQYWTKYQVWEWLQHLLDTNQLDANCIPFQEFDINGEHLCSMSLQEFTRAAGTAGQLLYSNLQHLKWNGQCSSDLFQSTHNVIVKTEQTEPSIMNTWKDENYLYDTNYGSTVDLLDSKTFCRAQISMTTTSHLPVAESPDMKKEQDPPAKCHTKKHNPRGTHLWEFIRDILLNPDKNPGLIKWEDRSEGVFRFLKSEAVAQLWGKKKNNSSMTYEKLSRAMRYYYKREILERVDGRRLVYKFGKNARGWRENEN
In short: as §1

[7] = biological target: SPI1 (Homo sapiens, UniProt P17947 1-270)
In short: as §1

[8] = biological target: SPIB (Homo sapiens, UniProt Q01892 1-262)
In short: as §1

[9] = biological target: T6, ELK3 (Homo sapiens, UniProt P41970 1-407)
T6 sequence: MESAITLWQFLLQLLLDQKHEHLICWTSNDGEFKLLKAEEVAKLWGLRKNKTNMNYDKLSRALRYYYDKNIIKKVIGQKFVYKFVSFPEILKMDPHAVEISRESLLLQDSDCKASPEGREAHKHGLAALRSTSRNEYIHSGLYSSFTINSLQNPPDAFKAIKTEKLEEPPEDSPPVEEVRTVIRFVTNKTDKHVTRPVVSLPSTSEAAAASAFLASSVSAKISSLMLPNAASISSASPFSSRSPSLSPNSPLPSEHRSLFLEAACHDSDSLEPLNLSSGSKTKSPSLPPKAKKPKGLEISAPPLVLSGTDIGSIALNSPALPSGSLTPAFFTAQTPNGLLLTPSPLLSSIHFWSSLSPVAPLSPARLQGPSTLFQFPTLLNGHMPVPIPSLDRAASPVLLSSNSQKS
In short: as §1

Sequence of SPIB (Q01892 whole entry): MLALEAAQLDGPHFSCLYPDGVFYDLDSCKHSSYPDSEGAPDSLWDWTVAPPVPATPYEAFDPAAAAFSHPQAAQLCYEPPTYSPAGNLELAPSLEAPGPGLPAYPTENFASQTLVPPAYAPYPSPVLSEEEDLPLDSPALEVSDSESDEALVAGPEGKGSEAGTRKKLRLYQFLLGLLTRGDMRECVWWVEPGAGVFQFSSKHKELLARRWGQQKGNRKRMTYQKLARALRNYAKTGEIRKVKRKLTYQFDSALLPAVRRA
Sequence of ELF1 (P32519 whole entry): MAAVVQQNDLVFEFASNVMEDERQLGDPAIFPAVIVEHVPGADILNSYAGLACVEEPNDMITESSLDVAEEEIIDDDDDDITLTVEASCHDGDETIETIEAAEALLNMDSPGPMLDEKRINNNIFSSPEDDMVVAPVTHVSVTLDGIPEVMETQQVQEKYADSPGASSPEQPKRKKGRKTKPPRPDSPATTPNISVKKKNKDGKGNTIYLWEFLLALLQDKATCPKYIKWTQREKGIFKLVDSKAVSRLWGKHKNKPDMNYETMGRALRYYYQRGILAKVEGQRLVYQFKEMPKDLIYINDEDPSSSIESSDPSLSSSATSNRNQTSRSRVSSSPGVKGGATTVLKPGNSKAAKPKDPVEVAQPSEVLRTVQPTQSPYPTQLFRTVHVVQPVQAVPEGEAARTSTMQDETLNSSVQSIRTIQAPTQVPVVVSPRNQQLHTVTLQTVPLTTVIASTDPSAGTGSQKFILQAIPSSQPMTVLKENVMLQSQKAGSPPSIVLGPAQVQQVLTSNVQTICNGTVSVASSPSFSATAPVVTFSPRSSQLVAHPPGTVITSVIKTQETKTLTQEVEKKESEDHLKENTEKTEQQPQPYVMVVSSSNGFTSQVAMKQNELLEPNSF

| Sequence | binding signal [1] | binding signal [2] | binding signal [3] | binding signal [4] | binding signal [5] | binding signal [6] | binding signal [7] | binding signal [8] | binding signal [9] |
| --- | --- | --- | --- | --- | --- | --- | --- | --- | --- |
| ATTATG | 1.3 fold enrichment (6-mer frequency, TF over GST control) | 1.18 fold enrichment (6-mer frequency, TF over GST control) | 1.16 fold enrichment (6-mer frequency, TF over GST control) | 1.2 fold enrichment (6-mer frequency, TF over GST control) | 1.2 fold enrichment (6-mer frequency, TF over GST control) | 1.25 fold enrichment (6-mer frequency, TF over GST control) | 1.25 fold enrichment (6-mer frequency, TF over GST control) | 1.25 fold enrichment (6-mer frequency, TF over GST control) | 1.17 fold enrichment (6-mer frequency, TF over GST control) |
| CTATTT | 1.7 fold enrichment (6-mer frequency, TF over GST control) | 1.67 fold enrichment (6-mer frequency, TF over GST control) | 1.74 fold enrichment (6-mer frequency, TF over GST control) | 1.77 fold enrichment (6-mer frequency, TF over GST control) | 1.58 fold enrichment (6-mer frequency, TF over GST control) | 1.85 fold enrichment (6-mer frequency, TF over GST control) | 1.76 fold enrichment (6-mer frequency, TF over GST control) | 1.81 fold enrichment (6-mer frequency, TF over GST control) | 1.85 fold enrichment (6-mer frequency, TF over GST control) |
| AAAACT | 1.23 fold enrichment (6-mer frequency, TF over GST control) | 1.16 fold enrichment (6-mer frequency, TF over GST control) | 1.15 fold enrichment (6-mer frequency, TF over GST control) | 1.17 fold enrichment (6-mer frequency, TF over GST control) | 1.25 fold enrichment (6-mer frequency, TF over GST control) | 1.24 fold enrichment (6-mer frequency, TF over GST control) | 1.17 fold enrichment (6-mer frequency, TF over GST control) | 1.23 fold enrichment (6-mer frequency, TF over GST control) | 1.19 fold enrichment (6-mer frequency, TF over GST control) |
| TTATGC | 1.34 fold enrichment (6-mer frequency, TF over GST control) | 1.34 fold enrichment (6-mer frequency, TF over GST control) | 1.22 fold enrichment (6-mer frequency, TF over GST control) | 1.31 fold enrichment (6-mer frequency, TF over GST control) | 1.15 fold enrichment (6-mer frequency, TF over GST control) | 1.43 fold enrichment (6-mer frequency, TF over GST control) | 1.34 fold enrichment (6-mer frequency, TF over GST control) | 1.26 fold enrichment (6-mer frequency, TF over GST control) | 1.16 fold enrichment (6-mer frequency, TF over GST control) |
| CTTTTT | 1.22 fold enrichment (6-mer frequency, TF over GST control) | 1.16 fold enrichment (6-mer frequency, TF over GST control) | 1.32 fold enrichment (6-mer frequency, TF over GST control) | 1.25 fold enrichment (6-mer frequency, TF over GST control) | 1.31 fold enrichment (6-mer frequency, TF over GST control) | 1.17 fold enrichment (6-mer frequency, TF over GST control) | 1.88 fold enrichment (6-mer frequency, TF over GST control) | 1.41 fold enrichment (6-mer frequency, TF over GST control) | 1.37 fold enrichment (6-mer frequency, TF over GST control) |
| TCTAGC | 1.31 fold enrichment (6-mer frequency, TF over GST control) | 1.34 fold enrichment (6-mer frequency, TF over GST control) | 1.24 fold enrichment (6-mer frequency, TF over GST control) | 1.32 fold enrichment (6-mer frequency, TF over GST control) | 1.35 fold enrichment (6-mer frequency, TF over GST control) | 1.38 fold enrichment (6-mer frequency, TF over GST control) | 1.21 fold enrichment (6-mer frequency, TF over GST control) | 1.19 fold enrichment (6-mer frequency, TF over GST control) | 1.44 fold enrichment (6-mer frequency, TF over GST control) |
| TTACTT | 1.44 fold enrichment (6-mer frequency, TF over GST control) | 1.53 fold enrichment (6-mer frequency, TF over GST control) | 1.44 fold enrichment (6-mer frequency, TF over GST control) | 1.44 fold enrichment (6-mer frequency, TF over GST control) | 1.53 fold enrichment (6-mer frequency, TF over GST control) | 1.58 fold enrichment (6-mer frequency, TF over GST control) | 1.59 fold enrichment (6-mer frequency, TF over GST control) | 1.58 fold enrichment (6-mer frequency, TF over GST control) | 1.64 fold enrichment (6-mer frequency, TF over GST control) |
